Several values for one entry are separate records, joined by “and”; a condition that tells them apart may be missing. Equal entries are not always repeated. The campaign covered roughly 5,500 compounds. About 2,000 (36%) were called active. Roughly 18% stayed inconclusive and do not appear here. Cut-off read from the data, not from the text of the source: active = normalized growth mostly below about 0.91 (no sharp cut-off); inconclusive = no clear call, values can overlap the other calls; inactive = mostly above about 0.92. Some of the results follow.
Test: chemical genetic growth profiling, strain panel (AID 1159580);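 note: tested at 20 µM; growth read once vehicle control cultures reached saturation at 30 °C; 1 = growth at the plate median or of vehicle wells; lower values mean less growth of the strain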
Details: S. cerevisiae deletion strains, growth OD

Measured: normalized growth

Fc1ccc([C@@H]2CCNC[C@H]2COc2ccc3c(c2)OCO3)cc1
inactive: locus YAL013W, strain DEP1, hits give low values 1.02 | locus YAL021C, strain ccr4, hits give low values 1 | locus YAL026C, strain drs2, hits give low values 0.997 | locus YAL030W, strain snc1, hits give low values 1.01 | locus YBL061C, strain skt5, hits give low values 0.991 | locus YBR009C, strain hhf1, hits give low values 1.01 | locus YBR021W, strain FUR4, hits give low values 1.01 | locus YBR023C, strain chs3, hits give low values 1 | locus YBR171W, strain sec66, hits give low values 0.984 | locus YBR229C, strain ROT2, hits give low values 1.01 | locus YBR231C, strain swc5, hits give low values 0.992 | locus YBR279W, strain paf1, hits give low values 1 | locus YCL011C, strain gbp2, hits give low values 0.999 | locus YCL016C, strain dcc1, hits give low values 0.99 | locus YCL029C, strain bik1, hits give low values 1.02 | locus YCL061C, strain MRC1, hits give low values 0.998 | locus YCL069W, strain vba3, hits give low values 1 | locus YCR088W, strain abp1, hits give low values 1 | locus YDL005C, strain med2, hits give low values 1.01 | locus YDL035C, strain GPR1, hits give low values 1.03 | locus YDL040C, strain nat1, hits give low values 0.992 | locus YDL074C, strain BRE1, hits give low values 1.01 | locus YDL101C, strain DUN1, hits give low values 1.01 | locus YDL134C, strain PPH21, hits give low values 1 | locus YDL185W, strain tfp1, hits give low values 1.01 | locus YDL192W, strain arf1, hits give low values 1.01 | locus YDR001C, strain nth1, hits give low values 0.999 | locus YDR069C, strain doa4, hits give low values 1.01 | locus YDR101C, strain arx1, hits give low values 1 | locus YDR137W, strain rgp1, hits give low values 1.09 | locus YDR150W, strain NUM1, hits give low values 1 | locus YDR159W, strain sac3, hits give low values 1.01 | locus YDR162C, strain NBP2, hits give low values 1 | locus YDR195W, strain ref2 1.02 | locus YDR297W, strain sur2, hits give low values 0.998 | locus YDR318W, strain mcm21, hits give low values 1.02 | locus YDR334W, strain swr1, hits give low values 1.01 | locus YDR335W, strain msn5, hits give low values 1.01 | locus YDR388W, hits give low values 1 | locus YDR392W, strain spt3, hits give low values 1.02 | locus YDR502C, strain sam2, hits give low values 0.998 | locus YEL003W, strain gim4, hits give low values 1.01 | locus YEL037C, strain rad23, hits give low values 1 | locus YEL061C, strain CIN8 (second series), hits give low values 1 | locus YEL061C, strain CIN8, hits give low values 1.01 | locus YER015W, strain faa2, hits give low values 1.01 | locus YER016W, strain bim1, hits give low values 0.99 | locus YER110C, hits give low values 1.02 | locus YER111C, strain swi4, hits give low values 0.984 | locus YER155C, strain BEM2 (second series), hits give low values 1.01 | locus YER155C, strain BEM2, hits give low values 1 | locus YER167W, strain BCK2, hits give low values 1.02 | locus YFR010W, strain ubp6, hits give low values 1.03 | locus YGL078C, strain dbp3, hits give low values 0.989 | locus YGL086W, strain mad1, hits give low values 1.02 | locus YGL167C, strain pmr1, hits give low values 1 | locus YGL173C, strain kem1, hits give low values 0.986 | locus YGL227W, strain vid30, hits give low values 0.987 | locus YGL240W, strain doc1, hits give low values 0.99 | locus YGL248W, strain PDE1, hits give low values 1.01 | locus YGL253W, strain hxk2, hits give low values 0.993 | locus YGR078C, strain PAC10, hits give low values 1 | locus YGR135W, strain pre9, hits give low values 0.987 | locus YGR229C, strain SMI1, hits give low values 1 | locus YGR252W, strain gcn5, hits give low values 1.05 | locus YHR013C, strain ard1, hits give low values 0.998 | locus YHR027C, strain rpn1, hits give low values 1 | locus YHR030C, strain SLT2, hits give low values 1.01 | locus YHR079C, strain IRE1 (second series), hits give low values 1 | locus YHR079C, strain IRE1, hits give low values 1.02 | locus YHR094C, strain hxt1, hits give low values 0.999 | locus YHR129C, strain ARP1, hits give low values 1.01 | locus YHR142W, strain chs7, hits give low values 0.969 | locus YHR200W, strain rpn10, hits give low values 1.01 | locus YIL066C, strain RNR3, hits give low values 1.01 | locus YIL073C, strain SPO22, hits give low values 1.09 | locus YIL125W, strain kgd1, hits give low values 0.997 | locus YIR030C, strain dcg1, hits give low values 1 | locus YJL092W, strain hpr5, hits give low values 0.998 | locus YJL095W, strain BCK1 (second series), hits give low values 0.995 | locus YJL095W, strain BCK1, hits give low values 1.02 and 1.01 | locus YJL115W, strain asf1, hits give low values 1 | locus YJL129C, strain trk1, hits give low values 0.987 | locus YJL134W, strain LCB3, hits give low values 1.01 | locus YJL154C, strain vps35, hits give low values 1.02 | locus YJL164C, strain tpk1, hits give low values 1.01 | locus YJL166W, strain qcr8, hits give low values 1.03 | locus YJL168C, strain set2, hits give low values 1.01 | locus YJL187C, strain SWE1 (second series), hits give low values 1 | locus YJL187C, strain SWE1, hits give low values 1.01 | locus YJR043C, strain POL32, hits give low values 1.04 | locus YJR066W, strain TOR1, hits give low values 1.02
